{"source": "PubChem BioAssay AID743415", "about": "(Broad Institute, 2014)", "note": "Potency and affinity values are given separately. Unmarked numbers belong to inactive results.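 Rule for the calls: active = compounds lowering Shn3 expression whose fitted half-maximal concentration is at most twice the top valid dose; inconclusive = flat partial decrease or an invalid curve fit; inactive = the rest.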"}
{"assay": "Shn3 transcript knock-down in Clone20 cells – cell-based, qPCR, cherry-pick, dose response (AID 743415)", "settings": "Shn3 mRNA qPCR, overnight; series mostly up to 35 µM; relative Shn3 expression (fraction): at the top concentration"}
{"smiles": "Cc1onc(-c2ccccc2Cl)c1C(=O)N(C)C1CCCCC1", "relative Shn3 expression (fraction)": 1.02}
{"smiles": "CC(Sc1nc2ccccc2c(=O)n1C)C(=O)N(C)C1CCCCC1", "note": "(stereo unspecified)", "relative Shn3 expression (fraction)": 1.25}
{"smiles": "CC(C)(C)C(=O)Nc1cc2nn(-c3ccccc3)nc2cc1Cl", "relative Shn3 expression (fraction)": 0.982}
{"smiles": "CCN(CC)c1ccc(NC(=O)CN2C(=O)CSc3ncccc32)c(C)c1", "relative Shn3 expression (fraction)": 1.24}
{"smiles": "COc1ccc(NS(=O)(=O)c2ccc(OC)c(N(C)S(=O)(=O)c3ccc(Cl)cc3)c2)cc1", "relative Shn3 expression (fraction)": 1.23}
{"smiles": "Cc1nc(NC(C)c2ccccc2)c2oc3ccccc3c2n1", "note": "(stereo unspecified)", "relative Shn3 expression (fraction)": 1.16}
{"smiles": "CNc1ccccc1C(C)(C)c1cc(-c2cccc(OC)c2)no1", "relative Shn3 expression (fraction)": 1.16}
{"smiles": "Cc1ccc([C@@H]2CC(=O)[C@@H]3CN(S(=O)(=O)c4ccccc4C)[C@H](c4ccc(Cl)cc4)C[C@@H]3N2S(=O)(=O)c2ccc(C)cc2)cc1", "relative Shn3 expression (fraction)": 1.34}
{"smiles": "COc1cccc(-n2c(C)nc3c(cnn3-c3ccc(Cl)cc3)c2=O)c1", "relative Shn3 expression (fraction)": 1.26}
{"smiles": "CC(C)Cn1c(N)c(C(=O)COC(=O)C2Cc3ccccc3CN2S(C)(=O)=O)c(=O)n(C)c1=O", "note": "(stereo unspecified)", "relative Shn3 expression (fraction)": 1.08}
{"smiles": "O=C(CSc1nnc(-c2cccnc2)s1)Nc1ccnc2ccccc12", "relative Shn3 expression (fraction)": 0.959}
{"smiles": "COc1ccc(CC(=O)Nc2ccncc2Cl)cc1", "relative Shn3 expression (fraction)": 0.966}
{"smiles": "CCOC(=O)C1CCCN(S(=O)(=O)c2ccc(S(=O)(=O)N3CCCC3)cc2)C1", "note": "(stereo unspecified)", "relative Shn3 expression (fraction)": 0.904}
{"smiles": "Cc1ccc2c(c1)nnn2C1CCN(S(=O)(=O)c2ccc(C(=O)N3C(C)CCCC3C)cc2)CC1", "note": "(stereo unspecified)", "relative Shn3 expression (fraction)": 1.29}
{"smiles": "CCOC(=O)N1CCN(c2ccc(S(=O)(=O)N(Cc3ccccc3)Cc3ccccc3)cn2)CC1", "relative Shn3 expression (fraction)": 1.78}
{"smiles": "CC1Cc2cc(S(=O)(=O)N3CCN(c4ccc(Cl)cc4)CC3)ccc2N1C(=O)C1CC1", "note": "(stereo unspecified)", "relative Shn3 expression (fraction)": 1.16}
{"smiles": "COc1ccc(OC)c(NC(=O)CN(Cc2ccc(F)cc2)C2CCCCC2)c1", "relative Shn3 expression (fraction)": 1.71}
{"smiles": "COc1ccccc1NS(=O)(=O)c1cc(NC(=O)c2ccc(Cl)nc2)ccc1Cl", "relative Shn3 expression (fraction)": 0.652}
{"smiles": "O=C(Nc1nc(-c2ccccc2)cs1)C1CCCCN1S(=O)(=O)c1ccccc1", "note": "(stereo unspecified)", "relative Shn3 expression (fraction)": 1.36}
{"smiles": "Cc1ccc(NC(=O)c2ccc(Cl)c(N3C(=O)C=CC3=O)c2)cc1", "relative Shn3 expression (fraction)": 7.39}
{"smiles": "Cc1ccc(NC(=O)c2cc(S(=O)(=O)NCCC3=CCCCC3)ccc2F)cc1F", "relative Shn3 expression (fraction)": 1.86}
{"smiles": "CC(=O)N1c2ccc(S(=O)(=O)N3CCC(C(=O)N4CCN(c5cccc(C(F)(F)F)c5)CC4)CC3)cc2CC1C", "note": "(stereo unspecified)", "relative Shn3 expression (fraction)": 1.22}
{"smiles": "CCOC(=O)c1oc2ccc(S(=O)(=O)n3nc(-c4ccc(OC)cc4)cc3N)cc2c1C", "relative Shn3 expression (fraction)": 1.18}
{"smiles": "Cc1ccc2nc(NC(=O)C3CCN(S(=O)(=O)c4ccc5c(c4)oc(=O)n5C)CC3)sc2c1", "relative Shn3 expression (fraction)": 1.28}
{"smiles": "CCOc1ccc(N(C)S(=O)(=O)c2cc(-c3cc(C)no3)ccc2C(C)C)cc1", "relative Shn3 expression (fraction)": 2.28}
{"smiles": "COc1ccc(-c2cc(C(F)(F)F)nc(S(C)(=O)=O)n2)cc1", "relative Shn3 expression (fraction)": 0}
{"smiles": "c1ccc(-c2noc(-c3ccc4ccccc4c3)n2)nc1", "relative Shn3 expression (fraction)": 0.683}
{"smiles": "Cc1ccccc1OCCOC(=O)c1cc(S(=O)(=O)N2CCCCC2)ccc1N1CCOCC1", "relative Shn3 expression (fraction)": 1.2}
{"smiles": "CCC(C)c1ccc(S(=O)(=O)N2CCN(C(=O)c3ccc(Cl)c(S(=O)(=O)N4CCOCC4)c3)CC2)cc1", "note": "(stereo unspecified)", "relative Shn3 expression (fraction)": 1.15}
{"smiles": "CC(C)c1nc(SCC(=O)Nc2cccc(C(F)(F)F)c2)c2c(=O)n(C)c(=O)n(C)c2n1", "relative Shn3 expression (fraction)": 1.45}
{"smiles": "Cc1nc2ccccc2cc1OCc1ccc(F)cc1", "relative Shn3 expression (fraction)": 1.29}
{"smiles": "CCOc1ccc(Cn2nnc(C(=O)Nc3cc(OC)cc(OC)c3)c2N)cc1", "relative Shn3 expression (fraction)": 1.13}
{"smiles": "O=C(CSc1c2c(nc3ccc(Cl)cc13)CCCC2)NCc1ccco1", "relative Shn3 expression (fraction)": 4.77}
{"smiles": "CCCCN1CC(COCc2ccccc2)Oc2cccc(Oc3ccc(C(C)C)cc3)c2S1(=O)=O", "note": "(stereo unspecified)", "relative Shn3 expression (fraction)": 1.44}
{"smiles": "Cc1cccc(-c2noc(CN(C(=O)C(c3ccccc3)c3ccccc3)C(C)C)n2)c1", "relative Shn3 expression (fraction)": 1.16}
{"smiles": "CCn1cc(CN(C)S(=O)(=O)c2ccc3ccccc3c2)c(C)n1", "relative Shn3 expression (fraction)": 1.25}
